The source of these data is patent US20180258417, “RAPID CHARACTERIZATION OF CAS ENDONUCLEASE SYSTEMS, PAM SEQUENCES AND GUIDE RNA ELEMENTS” (PIONEER HI-BRED INTERNATIONAL, INC., published 2018).

In assay [1] the target is T1, Blat Cas9 (Brevibacillus laterosporus SSP360D4).
T1 chain: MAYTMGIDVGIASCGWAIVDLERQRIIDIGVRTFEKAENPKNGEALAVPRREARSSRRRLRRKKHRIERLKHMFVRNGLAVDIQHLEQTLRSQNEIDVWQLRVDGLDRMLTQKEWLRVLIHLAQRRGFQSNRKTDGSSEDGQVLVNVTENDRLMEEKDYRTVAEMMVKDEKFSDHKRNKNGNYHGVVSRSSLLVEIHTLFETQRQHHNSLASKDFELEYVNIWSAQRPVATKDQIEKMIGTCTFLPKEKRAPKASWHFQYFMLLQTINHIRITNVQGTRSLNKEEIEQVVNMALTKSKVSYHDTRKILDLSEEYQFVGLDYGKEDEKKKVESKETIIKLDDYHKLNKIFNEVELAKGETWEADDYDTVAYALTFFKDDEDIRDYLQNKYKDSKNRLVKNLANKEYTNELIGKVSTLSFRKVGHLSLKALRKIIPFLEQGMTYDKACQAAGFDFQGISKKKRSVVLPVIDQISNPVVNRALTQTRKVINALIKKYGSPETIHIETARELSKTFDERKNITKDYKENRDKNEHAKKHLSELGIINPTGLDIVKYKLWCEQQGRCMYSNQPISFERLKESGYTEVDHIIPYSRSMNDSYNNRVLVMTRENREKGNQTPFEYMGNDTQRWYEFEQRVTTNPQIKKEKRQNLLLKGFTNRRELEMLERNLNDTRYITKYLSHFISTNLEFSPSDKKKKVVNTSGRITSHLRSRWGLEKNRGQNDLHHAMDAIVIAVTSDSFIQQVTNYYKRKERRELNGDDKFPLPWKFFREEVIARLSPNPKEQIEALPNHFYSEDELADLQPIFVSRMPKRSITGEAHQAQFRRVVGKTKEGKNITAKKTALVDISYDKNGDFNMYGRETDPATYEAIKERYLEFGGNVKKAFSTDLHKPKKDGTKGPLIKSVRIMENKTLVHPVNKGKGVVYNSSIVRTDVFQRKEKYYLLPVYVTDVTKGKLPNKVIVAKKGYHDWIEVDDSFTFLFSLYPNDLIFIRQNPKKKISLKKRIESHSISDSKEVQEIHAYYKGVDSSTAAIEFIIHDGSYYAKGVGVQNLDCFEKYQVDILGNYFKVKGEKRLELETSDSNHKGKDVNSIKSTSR
Put plainly: cleavage_in_vitro; PAM position 7 A to C; 10 mM MgCl2, 15 C. To be noted: tags: C-terminal His (pBAD24-CHis). An excerpt: (§1) To validate the PAM specificity for Blat Cas9, plasmids were engineered to contain mutations ([…] (reference), […], […], […], […], […] with mutations shown in bold and underlined, FIG. 39) in the most conserved residues of the PAM immediately downstream of a 20 base pair region matching the variable targeting domain T1 (SEQ ID NO: 141). In vitro cleavage reactions with the various PAM sequences were initiated by mixing supercoiled plasmid DNA with pre-assembled Blat Cas9-sgRNA complex (1:1 v/v ratio) at 15° C. The final reaction mixture contained 3 nM plasmid, 50 nM Cas9, 10 mMTris-HCl (pH 7.5 at 37° C.), 100 mM NaCl, 1 mM DTT and 10 mM MgCl2 in a 100 μI reaction volume. Aliquots were removed at timed intervals and quenched with phenol/chloroform. The aqueous phase was mixed with 3× loading dye solution (0.01% (w/v) bromophenol blue and 75 mM EDTA in 50% (v/v) glycerol) and reaction products analyzed by agarose gel electrophoresis. The amount of supercoiled (SC) form was evaluated by densitometric analysis of ethidium bromide stained gels using the software ImageJ. Values of reaction rate constants were obtained as described by Szczelkun, et al., (2014) Proc. Natl. Acad. Sci. USA 111:9798-9803). Replacement of the C nucleotide at the 5th position abolished plasmid DNA cleavage confirming its key role in Blat Cas9 PAM recognition (FIG. 39).

Assay [2] has as its target T1, Blat Cas9. Put plainly: cleavage_in_vitro; PAM position 8 A to C; 10 mM MgCl2, 15 C. The note with it: tags: C-terminal His (pBAD24-CHis).
From the text: as §1

B1: Blat sgRNA direct ; T1 + GTCCCGCA PAM (ssRNA ; dsDNA)
RNA: GGGCGCUAAAGAGGAAGAGGACAGCUAUAGUUCCUUACUGAAAGGUAAGUUGCUAUAGUAAGGGCAACAGACCCGAGGCGUUGGGGAUCGCCUAGCCCGUUUUUACGGGCUCUCCCCAUAUUCAAAAUAAUGACAGACGAGCACCUUGGAGCAUUUAUUUCCGAGGUGCUUUUUUUU
DNA 1: CGCTAAAGAGGAAGAGGACAGTCCCGCA
DNA 2: TGCGGGACTGTCCTCTTCCTCTTTAGCG
modifications: [NONE]
Take B1: in assay [1], the “cleavage rate decrease vs reference PAM” value was found to be 43 fold decrease in rate.

B2: Blat sgRNA direct ; T1 + GTCCCGAC PAM (ssRNA ; dsDNA)
RNA: GGGCGCUAAAGAGGAAGAGGACAGCUAUAGUUCCUUACUGAAAGGUAAGUUGCUAUAGUAAGGGCAACAGACCCGAGGCGUUGGGGAUCGCCUAGCCCGUUUUUACGGGCUCUCCCCAUAUUCAAAAUAAUGACAGACGAGCACCUUGGAGCAUUUAUUUCCGAGGUGCUUUUUUUU
DNA 1: CGCTAAAGAGGAAGAGGACAGTCCCGAC
DNA 2: GTCGGGACTGTCCTCTTCCTCTTTAGCG
As to B2, the binding signal in assay [2] was 12 fold decrease in rate.
